# Data reported in the supplement of paper PMC10981050.
# “And” between values parts separate entries of the source, which are not always exact repeats. Equal entries are not always repeated. Structures can show the parent of a compound that is named as a salt.
# Columns and labels:
# Assay in all cases: cell viability relative to vehicle control; higher = less cytotoxic
# Conditions in all cases: 10 µM
# K562 = test system: K562
# Method in brief: (§1)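 Screening covered the Selleck bioactive, kinase and epigenetic probe libraries, less identity-inconsistent compounds, on CRISPR-edited mutant clones and isogenic wild-type clones of four leukaemia lines. Cells, at 2000 per well in 50 µL medium, received a single 10 µM acoustically dispensed dose. After 48 h the supernatant was removed and CellTiter-Glo luminescence was read. Viability was analysed in Genedata Screener as percent of the on-plate vehicle control.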
# MARIMO = test system: MARIMO
# Method in brief: as §1
# MOLM14 = test system: MOLM14
# Method in brief: as §1
# OCI-AML2 = test system: OCI-AML2
# Method in brief: as §1
Compound,cell viability (K562; SRSF2 genotype: SRSF2 P95H/wt),cell viability (K562; SRSF2 genotype: SRSF2 wt/wt) [%],cell viability (MARIMO; SRSF2 genotype: SRSF2 P95H/wt) [%],cell viability (MARIMO; SRSF2 genotype: SRSF2 wt/wt) [%],cell viability (MOLM14; SRSF2 genotype: SRSF2 P95H/wt) [%],cell viability (MOLM14; SRSF2 genotype: SRSF2 wt/wt) [%],cell viability (OCI-AML2; SRSF2 genotype: P95H/wt) [%],cell viability (OCI-AML2; SRSF2 genotype: wt/wt) [%]
COc1ccc2cc(CCC(C)=O)ccc2c1 [Nabumetone],105% and 96.8%,93.8,97.1,95.3,104,104,92.4,92.4
Cc1ccc(OCC(O)C(C)NC(C)C)c2c1CCC2 (stereo not drawn),93.5% and 95.7%,92.1,104,100,93.1,100,92.2,99
Cc1csc(-c2nnc(Nc3ccc(Oc4ncccc4-c4ccnc(N)n4)cc3)c3ccccc23)c1,67.2% and 86.6%,81.4,91.6,77.7,53.3,30.5,38.5,33.4
C[C@@H]1CC[C@@]2(NC1)O[C@H]1C[C@H]3[C@@H]4CC=C5C[C@@H](O[C@@H]6O[C@H](CO)[C@@H](O[C@@H]7O[C@@H](C)[C@H](O)[C@@H](O)[C@H]7O)[C@H](O)[C@H]6O[C@@H]6O[C@@H](C)[C@H](O)[C@@H](O)[C@H]6O)CC[C@]5(C)[C@H]4CC[C@]3(C)[C@H]1[C@@H]2C [Solamargine],85.3% and 85.5%,81.8,51.5,89.6,81.6,81.6,91,87.2
Cc1cc(C#N)cc(C)c1Oc1nc(Nc2ccc(C#N)cc2)nc(N)c1Br [Etravirine (TMC125)],101% and 96.6%,94.6,97,108,107,102,99.5,117
CC(=O)O[C@H](CC=C(C)C)C1=CC(=O)c2c(O)ccc(O)c2C1=O [Acetylshikonin],4.63% and 1.27%,1.38,0.73,0.66,0.73,0.53,0.72,0.59
CC(NC(=O)C(Cc1ccccc1)NC(=O)OCc1ccccc1)C(=O)CF (stereo not drawn),102% and 101%,96,92.9,111,94.3,101,98.8,94.9
CCOC(=O)c1cc2ccccc2oc1=O [Ethyl Coumarin-3-carboxylate],96.8% and 96.2%,92.9,94.3,97.2,88.7,98,95,96.8
C[C@]1(O)C[C@@H](O)[C@]2(O)C=CO[C@@H](O[C@H]3O[C@H](CO)[C@@H](O)[C@H](O)[C@H]3O)[C@@H]21 [Harpagide],105% and 99.4%,101,106,98.7,106,103,97.6,103
CC(=O)OCC(=O)[C@H]1CC[C@H]2[C@@H]3CCC4=CC(=O)CC[C@]4(C)[C@H]3CC[C@]12C [Deoxycorticosterone acetate],91.4% and 91.9%,98.4,89.8,99,89,96.2,86.1,76.2
CC(C)=CCc1cc2c(cc1O)O[C@H](c1ccc(O)cc1)CC2=O [Bavachin],95.2% and 87.3%,100,96.5,99.5,111,109,101,114
CC(=O)c1ccc(O)c(C(=O)O)c1 [5-Acetylsalicylic acid],110% and 106%,98,106,112,101,107,102,105
CC(C)(O)C1CCC(C)(C2C(O)CC3(C)C4CC(OC5OC(CO)C(O)C(O)C5O)C5C(C)(C)C(OC6OCC(O)C(O)C6O)CCC56CC46CCC23C)O1 (stereo not drawn) [Astragaloside A],104% and 103%,99.1,109,111,106,107,97.2,103
N#C/C(=C1/SC[C@@H](c2ccc(Cl)cc2Cl)S1)n1ccnc1 [Luliconazole],85.6% and 83.3%,82.6,78.9,100,88.7,89.5,62.5,83.5
O=C(O)[C@H](O)c1ccccc1 [(R)-(-)-Mandelic acid],94% and 92.9%,89.4,91.2,105,91.8,92.6,98.2,106
Clc1ccc(COC(Cn2ccnc2)c2ccc(Cl)cc2Cl)cc1 (stereo not drawn) [Econazole nitrate (Spectazole)],67.2% and 76.7%,70.1,64.3,71,58.2,73,57.8,52.4
CC(=O)OC1C[C@H](C)CCC1C(C)C (stereo partly drawn) [(1R)-(-)-Menthyl acetate],98% and 101%,101,92.4,97.6,98.5,106,104,114
COc1cc2ncnc(Nc3ccc(F)c(Cl)c3)c2cc1O,92.5% and 95.6%,102,102,101,81.9,101,90.2,94
O=C(c1ccc(Nc2nccc(-c3cc4ccccc4s3)n2)cc1)N1CCC(N2CCCC2)CC1,1.53% and 1.22%,1.15,0.47,0.54,0.29,0.3,0.25,0.35
"Cn1cnc([N+](=O)[O-])c1Sc1ncnc2[nH]cnc12 [Azathioprine (Azasan, Imuran)]",53.6% and 63.6%,34.8,82.2,87.2,85.2,81.8,87.7,92
COc1cc2c(cc1OC)[C@H]1C[C@@H](OC(=O)[C@@H](N)C(C)C)[C@H](CC(C)C)CN1CC2 [Valbenazine tosylate],93.2% and 97.7%,101,108,93.9,103,106,97.2,96.9
